Shown are actives, neighbours in structure and some others; about 11% of the full set was active somewhere.
CBFb RUNX1 block – inhibitors of human CBF-beta and RUNX1 interaction; 230,000 tested, under 10 active; Potency, µM (titrated, usually from 59.8 µM), inactives show top-dose activity, negative = inhibition, hits mostly inhibitors; Q01196+Q13951; AlphaScreen CBFb-His/RUNX1-biotin binding, biochemical; further: % of control where 0% means no effect
Target sequence (Q01196 whole entry, looked up): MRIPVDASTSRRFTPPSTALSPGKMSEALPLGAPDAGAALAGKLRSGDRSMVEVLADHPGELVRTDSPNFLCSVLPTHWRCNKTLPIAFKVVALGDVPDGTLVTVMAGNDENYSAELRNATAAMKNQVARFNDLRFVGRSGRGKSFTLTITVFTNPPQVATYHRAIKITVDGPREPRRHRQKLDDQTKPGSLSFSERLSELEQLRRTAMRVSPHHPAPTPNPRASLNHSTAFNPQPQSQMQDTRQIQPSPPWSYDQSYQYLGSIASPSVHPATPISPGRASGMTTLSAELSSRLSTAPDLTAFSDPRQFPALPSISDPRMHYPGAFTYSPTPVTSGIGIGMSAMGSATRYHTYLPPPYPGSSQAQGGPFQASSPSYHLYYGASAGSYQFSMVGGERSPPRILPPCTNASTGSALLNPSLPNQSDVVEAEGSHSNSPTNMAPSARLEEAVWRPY
Target sequence (Q13951 whole entry, looked up): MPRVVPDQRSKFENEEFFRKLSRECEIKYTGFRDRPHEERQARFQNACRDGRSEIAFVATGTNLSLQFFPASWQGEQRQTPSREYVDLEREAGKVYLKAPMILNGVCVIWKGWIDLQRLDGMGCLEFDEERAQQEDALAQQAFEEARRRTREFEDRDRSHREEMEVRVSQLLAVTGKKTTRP
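AlphaScreen proximity signal reports loss of binding between His-tagged CBF-beta and biotin-labelled RUNX1, each at 30 nM. Proteins are pre-associated for 20 minutes, compounds added for 15 minutes, then beads for 90 minutes, all at ambient temperature.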
HTT ATP protect – cytoprotection in Huntington HTT-Q103 PC12 cell model; PC12 HTT-Q103 induced, cytoprotection, ATP luminescence, 40 h; Potency, µM (series often up to 56.4 µM), for inactives: cytoprotection (ATP increase), usual class: activators; 230,000 compounds, 0.14% hits; AID 1471; further: potency means the concentration at half of the fitted maximal effect; % of control where 0% means no effect; nearly all actives have a fitted effect of over 45% in size
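Compounds added alongside 100 nM tebufenozide, which induces toxic Q103 huntingtin exon 1-GFP in stable PC12 cells; surviving cells quantified by luminescent ATP measurement. Medium: phenol red-free DMEM, 5% equine and 5% calf serum.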
HTT aggregate – reduces HttQ103-GFP aggregates in PC12 cells | Potency, µM (titrated, usually from 46.1 µM), inactives show top-dose activity change, negative = inhibition, actives largely listed as inhibitors | PC12 HttQ103-GFP aggregates, Acumen cytometry, 40 h | 220,000 compounds, 1.1% hits | AID 1688; further: potency means the concentration at half of the fitted maximal effect; on the % scale 0 is the no-effect control and ±100 the full control effect; nearly all actives have a fitted effect of over 60% in size
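PC12 cells stably carrying ecdysone-inducible HTT exon 1 Q103–GFP were induced with tebufenozide (100 nM final) and treated with library compounds in titration. GFP aggregates in lysates were counted by laser scanning cytometry.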
HPGD block – inhibitors of human 15-hydroxyprostaglandin dehydrogenase (HPGD); P15428; purified HPGD, NADH fluorescence kinetic, PGE2 substrate; Potency, µM, for the others: top-dose activity change, negative = inhibition, most hits filed as inhibitors; 150,000 compounds, 4.3% hits; AID 894; active means well fitted inhibition curve with a large enough effect, not every such curve was filed as active; inconclusive means small, poorly fitted or top-dose-only effect, or another doubt; inactive means no such curve, though single readings can be large or run the other way; further: potency means the concentration at half of the fitted maximal effect; on the % scale 0 is the no-effect control and ±100 the full control effect
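NADH formation kinetics: reaction with 30 uM PGE2 and 1 mM NAD+ (final), 20 nM enzyme, Tris-HCl pH 8 with Tween 20, after 15 min compound preincubation at room temperature. Fluorescence change, last versus first of five reads.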
ALDH1A1 block – blocks purified human ALDH1A1 activity | P00352 | Purified ALDH1A1, NADH fluorescence, propionaldehyde substrate | Potency, µM (series often up to 75.3 µM), without a hit: at the highest dose activity, negative = inhibition, hits mostly inhibitors | 220,000 compounds, 7.3% hits | AID 1030; active means well fitted inhibition curve with a large enough effect, not every such curve was filed as active; inconclusive means small, poorly fitted or top-dose-only effect, or another doubt; inactive means no such curve, though single readings can be large or run the other way;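 further: potency means the concentration at half of the fitted maximal effect; plate controls were no enzyme wells and a reference inhibitor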
PNC inhibitor – inhibitors of perinucleolar compartment assembly. 140,000 compounds, 3.1% hits. PC3M PTB-GFP, PNC prevalence imaging, 16 h; stronger effect = lower value. activity change (PNC), negative = inhibition, % at 10 µM. AID 2417;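 active means readout at or below -70, meaning at least 70% loss of cells showing the perinucleolar compartment, a nuclear body marking cancer cells; inconclusive means readout between -30 and a set limit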;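 further: plate controls were DMSO wells for no effect and camptothecin positive control wells for full effect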
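PC3M cells stably expressing PTB-GFP, 750–1000 cells/well, treated 16 h at 37 °C with compound (23 nl of library stock), in duplicate. After paraformaldehyde fixation and Hoechst stain, imaged at 20x; PNC prevalence scored by image analysis.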
Active calls of the source: *; i = inactive; ? = inconclusive; . = no result shown; [ ] = another dose, or the depositor's remark. Unless noted, the call rests on the fitted dose curve; in most records, active means well fitted curve in the direction sought with a large enough effect; inconclusive means small, poorly fitted or top-dose-only effect, or another doubt; inactive means no such curve, though single readings can be large; an effect the other way counts as inactive or inconclusive.

SMILES	CBFb RUNX1 block	HTT ATP protect	HTT aggregate	HPGD block	ALDH1A1 block	PNC inhibitor
CCCNS(=O)(=O)c1ccc(OC)c(Cl)c1Cl	3.1%	21.3%	-21.3%	-13.4%	-10.9%	?
Brc1ccc(C2=CSC3=NCCN23)cc1	-5.1%	-2.8%[10 µM]	-18.2%[9.22 µM]	.	2.5%	.
COc1ccc(N2C(=O)CC(N3CCN(S(=O)(=O)c4cc(C)ccc4C)CC3)C2=O)cc1 (stereo not drawn)	-6.1%	-36.7%	17.5%	.	-2.1%	.
O=C1NC2(CCCCC2)C(=O)N1/N=C/c1ccccc1Br	7.7%	-45.3%[10 µM]	-28.6%	.	4.47µM*	.
COc1ccc(C(=O)/C(=C/O)N=Nc2ccc(F)cc2)cc1	-14.8%	-28.2%[10 µM]	?	.	3.98µM*	.
COc1ccc(C2CC(c3c(-c4ccccc4)c4cc(Cl)ccc4[nH]c3=O)=NN2S(C)(=O)=O)cc1 (stereo not drawn)	-2.0%	-18.5%	23.8%	-7.2%	0.398µM*	-13.3
C=CCOc1ccc(C(=O)N(Cc2ccc(N(C)C)cc2)C2CCS(=O)(=O)C2)cc1 (stereo not drawn)	-24.0%	-11.9%	17.7%	-15.0%	10µM*	32.6
CC(C)CCNC(=O)CCn1c(=S)oc2ccccc21	-2.4%	-35.6%	-13.7%	.	-8.9%	.
Cc1ccc(C2NS(=O)(=O)N=C2N)cc1 (stereo not drawn)	4.0%	7.7%	3.5%	-10.4%	4.8%	2.5
COC(=O)NC(CC(C)=O)c1cccc(C(F)(F)F)c1 (stereo not drawn)	-1.9%[13.1 µM]	30.0%[10 µM]	.	.	1.4%[13.5 µM]	.
O=C(c1ccc2c(c1)OCO2)N1CCCC1	6.1%	0.9%	-0.9%	?	?	-14.8
Cn1c(=O)c2cc(S(=O)(=O)N3CCOCC3)ccc2n(C)c1=O	4.5%	15.8µM*	-16.9%	-14.8%	16.6%	-27.3
CCCCn1c(-c2csc3c2CCC(C)C3)n[nH]c1=S (stereo not drawn)	-8.0%	-12.9%	?	14.1µM*	15.8µM*	-18.8
Cc1ccc(-n2c(CCc3ccccc3)nnc2SCC(=O)NCc2ccccc2)cc1C	-6.4%	-37.7%	-37.3%	-4.6%	?	1.1
O=C1c2ccccc2-c2nc3ccccc3n21	5.7%	7.2%[10 µM]	-8.1%[9.22 µM]	.	.	.
CCOC(=O)c1c(/N=C/c2cccc([N+](=O)[O-])c2O)sc(C)c1C	3.4%	-11.4%[10 µM]	-2.9%	?	12.6µM*	-1.8
CCOc1ccc(/C(O)=C2\C(=O)C(=O)N(c3cc(C)on3)C2c2ccccc2OC)cc1 (stereo not drawn)	5.4%	-10.0%[10 µM]	-3.8%	?	22.4µM*	?
CNC(=O)c1cc(NC(=O)CCn2nc(-c3ccc(C)cc3)c3ccccc3c2=O)ccc1OC	0.0%	-4.0%[10 µM]	9.8%[9.22 µM]	.	.	.
c1csc(-c2nn3c(Cn4nnc5ccccc54)nnc3s2)c1	2.1%	-4.8%[10 µM]	3.9%	?	i	15.4
CCOC(=O)c1sc(NC(=O)c2cccnc2)c(C#N)c1C	4.6%	-13.9%	-13.9%	-19.4%	-8.3%	-25.1
NC(Cc1cc(I)c(Oc2cc(I)c(O)c(I)c2)c(I)c1)C(=O)O (stereo not drawn)	4.6%	-31.9%	.	-17.3%	15.8µM*	.
CCN1C(=O)c2cccc3c(S(=O)(=O)Nc4c(C)n(C)n(-c5ccccc5)c4=O)ccc1c23	6.6%	-3.7%[0.074 µM]	-10.4%	-9.7%	14.1µM*	?
O=C(CCc1ccc(O)cc1)c1c(O)cc(O)cc1O[C@H]1OC(CO)C(O)C(O)C1O (stereo partly drawn)	.	.	.	25.1µM*	-9.0%	.
Cc1noc(NS(=O)(=O)c2ccc(N/C=C/C(=O)c3ccc(F)cc3)cc2)c1C	15.6%	?	-1.7%	.	12.1%	.
COC(=O)c1ccc(CN(C(C)=O)c2ccccc2)o1	2.6%	0.6%	16.0%[9.22 µM]	-5.3%	20µM*	-11.8
SMILES	CBFb RUNX1 block	HTT ATP protect	HTT aggregate	HPGD block	ALDH1A1 block	PNC inhibitor
COCc1cc(C)nc(N/N=C/c2ccc(-c3cc(C(=O)O)ccc3Cl)o2)c1C#N	-1.8%	-37.7%	9.6%	.	?	.
Nc1nc(OCC2CCCCC2)c2[nH]cnc2n1	7.4%	.	.	.	.	.
CC(=O)Nc1ccc(S(=O)(=O)N2CCN(C(=O)c3cccnc3)CC2)cc1	2.8%	15.0%	3.9%	-13.9%	-3.5%	-15.6
Cc1cccc([C@@H]2CN(C)CCc3c2cc(O)c(O)c3Cl)c1	5.6%[21.7 µM]	?	.	-0.9%	-8.0%	.
CCCCCC#CC[C@@H](O)/C=C/C=C/C=C\[C@@H](O)CCCC(=O)O	9.3%	16.9%	.	-5.3%	11.1%	.
O=C(CCl)Nc1nc(-c2ccco2)c(-c2ccco2)s1	?	-13.3%[10 µM]	6.8%	?	0.398µM*	-5.7
COc1ccc(NC(=S)Nc2ccc(OC)cc2OC)c(OC)c1	-29.0%	4.2%[10 µM]	-0.2%	25.1µM*	20µM*	14.4
Cc1oc2c(c1C(=O)N1CCC(C)CC1)C(=O)c1ccccc1C2=O	-6.7%[2.36 µM]	.	7.08µM*	-2.0%	?	-11.7
CCCS(=O)(=O)N1CCCC(C(=O)NC2CCCC(C)C2C)C1 (stereo not drawn)	15.6%	7.5%[10 µM]	4.6%	-5.9%	-3.8%	-82.0*
CC(C)CCCC(C)C1CC(=O)C2=C3CCC4CC(O)CCC4(C)C3CCC21C (stereo not drawn)	.	-15.1%	32.4%	.	.	.
Cc1ccc(P(=Nc2ccccc2)(N2CCOCC2)N2CCOCC2)o1	-2.9%	-19.9%[10 µM]	-5.6%	-0.3%	3.9%	-91.7*
CCOc1cc(C2C3=C(CCCC3=O)N(C)C3=C2C(=O)CCC3)cc(Cl)c1O	-4.1%	17.4%[10 µM]	0.0%	-18.0%	-3.8%	-100.0*
COc1ccccc1NC(=O)CN1CCN(c2ccccc2OC)CC1	7.0%	-8.8%[10 µM]	-6.6%[9.22 µM]	.	-0.6%	.
COc1ccccc1N(CC(=O)Nc1cc(C)on1)S(=O)(=O)c1ccc(Cl)cc1	1.4%	-0.8%	3.5%	14.1µM*	1.2%	-12.9
Cc1ccc(NC(=O)CSc2nnc(C3COc4ccccc4O3)o2)c(Cl)c1 (stereo not drawn)	11.1%	0.0%[10 µM]	7.6%	.	2.82µM*	.
Cc1[nH]c2ccccc2c1/C=N/NC(=O)CCC(=O)NCc1ccccc1	1.6%	-21.6%[10 µM]	-7.2%[9.22 µM]	.	4.4%	.
Cn1c(OCc2cccnc2)nc2c1c(=O)n(Cc1ccc(F)cc1)c(=O)n2C	5.8%	0.4%[10 µM]	-19.3%[9.22 µM]	.	.	.
COc1ccc(C[C@H]2CN3C(=NC[C@H]3Cc3ccccc3)N2CCNC(=O)CCC2CCCCC2)cc1	11.3%	8.1%[10 µM]	3.9%[9.22 µM]	.	10µM*	.
